D1 potentiator: Potentiators of Human D1 Dopamine Receptor: qHTS; AID 504651, 2011; 360,000 tested, 0.036% active; D(1A) dopamine receptor (Homo sapiens), P21728; HEK293 TREx D1 cells, calcium flux, dopamine EC20 potentiation; potentiation, % at 10 µM; in the data active = potentiation above about 30%; note: 0% is about no effect
Target sequence (P21728 whole entry, looked up): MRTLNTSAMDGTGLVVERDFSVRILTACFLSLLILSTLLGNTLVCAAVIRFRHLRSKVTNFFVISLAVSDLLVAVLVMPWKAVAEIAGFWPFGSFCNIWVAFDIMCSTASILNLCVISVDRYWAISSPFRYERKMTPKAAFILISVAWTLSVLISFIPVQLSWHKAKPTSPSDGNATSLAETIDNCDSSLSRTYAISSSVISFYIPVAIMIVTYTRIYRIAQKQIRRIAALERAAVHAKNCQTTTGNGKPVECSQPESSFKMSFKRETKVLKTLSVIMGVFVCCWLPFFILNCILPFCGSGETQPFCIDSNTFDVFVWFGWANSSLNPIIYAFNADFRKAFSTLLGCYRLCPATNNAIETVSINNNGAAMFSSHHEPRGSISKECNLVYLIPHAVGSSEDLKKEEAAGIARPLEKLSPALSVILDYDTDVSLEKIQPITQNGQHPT
D1 ag: Allosteric Agonists of the Human D1 Dopamine Receptor: qHTS; HEK293 T-REx D1 cells, calcium flux, agonist mode; activation, % at 2 µM; D(1A) dopamine receptor (Homo sapiens), P21728; 360,000 tested, 1% active; AID 504660, 2011; note: 0% is about no effect
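Tetracycline-induced HEK293 TREx D1 cells, force-coupled to calcium signalling, were dye-loaded with a no-wash calcium kit. Compound was pin-added after a 10 s baseline. Fluorescence was read kinetically at 1 cycle/s for 180 s, with calcium rises flagged as agonism.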
TRHR ag: qHTS for Small Molecule Agonists and Allosteric Enhancers of Human TRH Receptor: Primary Screen for Agonists | Thyrotropin-releasing hormone receptor (Homo sapiens), P34981 | TRHR cells, calcium flux fluo-8, FDSS agonist mode | activation, % at 2 µM | 360,000 tested, 0.18% active | AID 493084, 2011; note: 0% is about no effect
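In this calcium-flux screen, cells bearing human TRHR are dye-loaded with fluo-8, baselined for 10 cycles, then exposed to library compounds; positive kinetic calcium responses during the agonist phase mark hits, with TRH as control.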
D1 antagonist: Antagonist of Human D 1 Dopamine Receptor: qHTS | 360,000 tested, 3.2% active | AID 504652, 2011 | activity change, negative = inhibition, % at 10 µM | D(1A) dopamine receptor (Homo sapiens), P21728 | HEK293 TREx D1 cells, calcium flux, dopamine EC80; stronger effect = lower value; in the data active = activity change below about -30%; note: % is set by controls: 0 for no effect and ±100 for the full control effect
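Inducible Hek293 Trex D1 cells (tetracycline, overnight, 30 C). Calcium dye 30–90 min RT. Antagonist mode: EC80 dopamine added after 180 s compound read.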
TRHR enhancer: qHTS for Small Molecule Agonists and Allosteric Enhancers of Human TRH Receptor: Primary Screen for Enhancers; Thyrotropin-releasing hormone receptor (Homo sapiens), P34981; enhancement, % at 2 µM; 360,000 tested, 0.66% active; TRHR cells, fluo-8 calcium fluorescence, EC20 TRH enhancement; in the data active = enhancement above about 30%; note: 0% is about no effect
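TRHR-expressing cells loaded with fluo-8 calcium dye were read kinetically (ex 480/em 530) during compound addition, then stimulated with an EC20 of TRH (10 nM final). Enhancement of the Gq-mediated intracellular calcium response was scored.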
* hit, by the source's call; . = no result shown; ! = not active in a repeat. A selection: hits, their analogues and other compounds. The true share with any hit is near 4.6%. Cut-off read from the data, not from the text of the source, unless noted: active = activation above about 30%; inactive = the rest.

SMILES	D1 potentiator	D1 ag	TRHR ag	D1 antagonist	TRHR enhancer
Cc1ccc(-n2ncc3c(N4CCC(C(N)=O)CC4)ncnc32)c(C)c1	-5.9	0.1	-0.4	-13.4	15.3
Cc1cccc(-c2nc(CCNC(=O)c3ccccc3Br)cs2)c1	-6.2	3.0	-0.6	-38.7*	-7.3
Cn1c(CCN2CCCCC2)nc2cc(NS(=O)(=O)c3ccccc3)ccc21	-5.2	2.4	-0.1	-13.8	2.3
CCOC(=O)c1cc(-c2ccccc2)n(CC(=O)Nc2ccccc2OCC)c1C	0.1	0.8	0.4	9.1	4.7
Cc1ccc(NC(=O)c2sc3nc[nH]c(=O)c3c2C)cc1C	1.8	2.5	0.0	4.4	0.3
Cc1ccc([N+](=O)[O-])cc1N	-3.9	7.3	-0.6	5.2	-3.5
O=C(c1ccccc1)c1nn(-c2cccc(Cl)c2)c2nc(-c3ccccc3)cc(=O)n12	0.7	0.5	-1.9	-74.0*	6.0
CCOc1ccc(C2OC(=O)Cc3cc(OC)c(OC)cc32)cc1 (stereo not given)	-3.5	4.0	-3.1	-31.1*	-1.0
OCCNCC(O)CN1c2ccccc2Sc2ccccc21 (stereo not given)	-11.2	6.9	1.6	-31.0*	-3.5
Nc1nc(Nc2cc(F)cc(F)c2)nc(NC2CCCC2)n1	0.8	3.2	0.9	25.4	0.7
COc1ccc(N(C(C)C(=O)NCCSCc2cccc(Cl)c2)S(C)(=O)=O)cc1 (stereo not given)	-9.7	2.7	-0.5	-7.2	3.8
COCCCn1c(N)c(-c2nc3ccccc3n2C)c2nc3ccccc3nc21	-2.4	76.5*	22.5	-3.7	2.7
C=Cc1ccc(Cn2ccn(-c3ccc(F)c(F)c3)c(=O)c2=O)cc1	-4.1	2.8	0.3	-26.1	-5.0
Cc1ccc(Nc2nnc(-c3ccc(C)c(S(=O)(=O)N4CCN(C)CC4)c3)c3ccccc23)c(C)c1	-5.0	-0.7	-0.2	-56.8*	1.2
CCOC(=O)c1sc(N/N=C/c2ccc(N(C)C)cc2)nc1C	-10.8	-0.5	1.0	-46.6*	-8.7
CCCOc1ccc(C(=O)CCC(=O)Nc2ccc(N3CCN(C)CC3)cc2)cc1	-19.9	4.7	-0.2	-79.5*	2.2
Cc1ccc(C)c(N2CCN(C(=O)C(Cc3ccccc3)n3cccc3)CC2)c1 (stereo not given)	.	6.0	0.0	-52.8*	-3.2
COC(=O)c1c(C)oc(C)c1S(=O)(=O)N(C)C1CCCCC1	-2.1	1.4	-1.5	-45.5*	-1.3
Cc1nc(NC(=O)C2CC2)sc1C(=O)Nc1ccccc1	-6.0	0.1	0.9	-37.8*	-4.3
Cc1nc2ccc([N+](=O)[O-])cc2c(=O)n1Cc1ccc(F)cc1	-4.6	7.3	0.0	-32.1*	-13.6
COC(=O)C1=C(C)NC(c2c(O)ccc3ccccc23)C(C(=O)OC)=C1C (stereo not given)	-0.7	2.5	0.6	3.6	8.6
CC(C)CN(C(=O)CSc1nnc(-c2ccco2)o1)c1c(N)n(Cc2ccccc2)c(=O)[nH]c1=O	-6.5	-0.4	-0.7	-38.0*	12.4
CN1CCN(c2ccc(NC(=O)c3cccc(S(=O)(=O)N4CCCC4)c3)cc2)CC1	-11.6	-0.5	-0.1	-33.6*	0.9
CCCC(=O)OCc1cnc(C)c2oc(=O)c(C(=O)Nc3cccc(C(F)(F)F)c3)cc12	0.2	0.4	0.8	5.7	-2.3
COc1ccc2oc3cc(C)[n+]([O-])c(-c4ccc(C)cc4)c3c2c1	0.7	0.7	-0.2	3.6	1.0
SMILES	D1 potentiator	D1 ag	TRHR ag	D1 antagonist	TRHR enhancer
COc1ccc(OC)c(-c2cc(C(=O)Nc3ccc(C)c(C)c3)no2)c1	-1.9	5.0	0.8	-8.1	-7.7
O=C1c2cccc([N+](=O)[O-])c2C(=O)N1c1c[nH]c(=O)[nH]c1=O	1.3	0.9	0.0	-11.0	30.3*
COc1ccccc1/C=C/c1nc2ccccc2n1C(C)C	-3.5	-1.7	-1.5	-19.4	4.9
c1ccc(-c2ccccc2OCCCN2CCCCCC2)cc1	-10.1	24.2	0.9	-43.5*	-1.2
Cc1cccc(N2CCN(C(=O)Cn3ncc4c3-c3cc(C)ccc3OC4)CC2C)c1 (stereo not given)	9.5	0.0	-0.2	36.7	-7.8
O=c1[nH]c(-[n+]2ccccc2)c(/C=N/NC([S-])=Nc2ccccc2)s1	-0.9	173.8*	56.5*	-3.5	3.3
CCC(CC)C(=O)N1CCc2cc(OC)c(OC)cc2C1COc1ccc2c(C)cc(=O)oc2c1 (stereo not given)	1.1	-0.4	-0.2	-1.6	-1.5
COc1ccc(NC(C)=O)cc1NC(=O)c1cccc(S(=O)(=O)N2CCc3ccccc32)c1	-4.0	0.0	-1.1	-31.9*	8.6
COc1ccc(Cl)cc1NC(=O)CSc1nc(-c2ccco2)cc(C(F)(F)F)n1	-4.3	6.8	1.0	8.2	4.8
CCOc1ccc(CCNC(=O)CN2C(=O)COc3ccc(S(=O)(=O)N4CCOCC4)cc32)cc1	-5.9	0.8	1.3	-69.1*	0.3
O=C(O)c1ccc2c(c1)C(=O)N([C@H](Cc1ccc(-c3ccccc3)cc1)C(=O)O)C2=O	8.9	4.7	0.3	-35.1*	-3.3
CCN(CC)S(=O)(=O)c1ccc2c(c1)c(=O)c(C(=O)N1CCc3ccccc3C1)cn2C	4.8	0.5	-0.9	-37.5*	-3.9
CCN(Cc1ccccc1)S(=O)(=O)c1ccc(C(=O)N(CCCN(C)C)c2nc3c(F)cccc3s2)cc1	3.0	5.2	0.5	9.9	-0.1
CCOC(=O)c1cccc(NC(=O)CC(c2cc(OC)c(OC)c(OC)c2)N2Cc3ccccc3C2=O)c1 (stereo not given)	-2.0	1.2	-0.7	-17.9	0.8
COc1ccc(OC)c(Nc2ncnc3c2cnn3-c2cccc(Cl)c2)c1	-0.5	-1.9	0.1	11.0	17.4
N#Cc1cccc(NC(=O)CCNS(=O)(=O)c2ccc3c(c2)CCN3C(=O)C2CC2)c1	1.9	0.5	0.1	16.9	3.8
Oc1[nH]c2ccccc2c1N=Nc1ccc(F)cc1	-6.3	28.6	6.4	-9.4	6.5
Cc1nc(NC(=O)C2CC2)sc1C(=O)Nc1ccc(Br)cc1	2.9	-1.2	0.1	-0.8	-9.0
COc1ccc(OCC(=O)N(Cc2sccc2C)C2CCS(=O)(=O)C2)cc1 (stereo not given)	-4.5	0.3	-0.2	-72.5*!	-1.3
Cn1cc(-c2nnnn2-c2cccc(C(F)(F)F)c2)c(C(F)(F)F)n1	-10.6	25.7	-0.8	-37.0*	18.1
CCc1ccc2oc(C(=O)Nc3nonc3CC)c(C)c2c1	-8.9	6.8	-1.0	-37.6*!	-24.6
Nc1nonc1C(=O)NC(c1ccccc1)c1ccccc1	-0.8	-0.1	-0.3	-36.1*	-2.3
CC(NC(=O)[C@H](Cc1c[nH]c2ccccc12)NC(=O)[C@@H]1Cc2ccccc2CN1)c1ccccc1 (stereo not given in full)	5.1	7.7	0.1	-4.8	30.2*
O=C(CC1C(=O)NCCN1C(=O)Nc1ccc(Cl)cc1)Nc1ccc(F)cc1 (stereo not given)	-7.7	2.2	0.5	-51.0*	-3.8
O=C(CSc1ccccc1F)OCC(=O)N1CCN(C(=O)c2ccco2)CC1	3.4	-0.3	0.5	-5.3	4.0

Source: PubChem BioAssay (National Center for Advancing Translational Sciences (NCATS))
